Some test systems named below: NCI-H23 lung; HOP-62 NSCLC; NCI-H460 lung; HOP-92 NSCLC; NCI-H522 lung; A549/ATCC NSCLC; 786-0 renal; COLO 205 colon; DU-145 prostate; K-562 leukemia; MALME-3M melanoma; MDA-MB-231 breast; RXF 393 renal; SF-268 CNS; SF-295 CNS; SF-539 CNS; UACC-257 melanoma; M14 melanoma; HCT-15 colon.
Assay in all cases: NCI-60 one-dose screen, 48 h (100 = growth as untreated, 0 = no growth, -100 = all killed)
What all share (settings): 10 µM unless noted

The panel holds about 83,000 compounds, 20% with a hit somewhere; the sample as a whole holds those more often.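 How to read the values: 0–100, growth inhibition (40 = 60% inhibited); 0, no net growth; -100 to 0, cell death (-40 = 40% of starting cells died; -100 = all dead).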 Values without a mark were called inactive. Activity calls are given as the source filed them. The calls were made as follows: active = growth percent below 10; inactive = the rest.

For `O=[N+]([O-])c1cc2c(ccc3occc32)o1`, the growth with NCI-H23 lung was 39.5%; in the test on HOP-62 NSCLC, 63.5%; with NCI-H460 lung, -28.2% (active); with HOP-92 NSCLC, 26.6%; in the test with NCI-H522 lung it was 25.7%; in the test with A549/ATCC NSCLC, 26.1%. Moreover, the growth in the test on 786-0 renal is 71.3%; in the test on COLO 205 colon it was -24.1% (active); in the test with DU-145 prostate it was -7.23% (active); in the test with K-562 leukemia, 11.9%; with MALME-3M melanoma it was -33.1% (active); in the test with MDA-MB-231 breast it was 17.3%. For the same molecule, the growth was -2.62% (active) with RXF 393 renal; 18.5% with SF-268 CNS; -34.9% (active) in the test with SF-295 CNS; 33.5% in the test on SF-539 CNS; -20.1% (active) in the test on UACC-257 melanoma; -8.26% (active) with M14 melanoma. Also, in the test with HCT-15 colon, the growth was 12.1%.

As for `O=C(c1nc2ccccc2[nH]1)C1[C@@H](c2cccc(O)c2)C2CC3CCCCC3N2[C@@]12C(=O)Nc1cc(Cl)ccc12` (some centres not stated), the growth was 48.6% in the test with NCI-H23 lung; 60.3% in the test with HOP-62 NSCLC; 13.1% with NCI-H460 lung; 55% in the test on HOP-92 NSCLC; 51.9% with NCI-H522 lung; 27.2% in the test on A549/ATCC NSCLC. Moreover, the growth with 786-0 renal is 35.2%; in the test with COLO 205 colon it was 63.5%; in the test on DU-145 prostate, 43.7%; with K-562 leukemia it was 21.5%; with MALME-3M melanoma, 32.1%; with MDA-MB-231 breast it was 34.7%. In addition, the growth in the test on RXF 393 renal is 1.99% (active); in the test on SF-268 CNS it was 49.5%; in the test on SF-295 CNS, 37.2%; in the test on SF-539 CNS it was 48.7%; in the test with UACC-257 melanoma, 48.9%; in the test with M14 melanoma, 29.2%. Besides, the growth with HCT-15 colon is 40.7%.

`Cn1c(/C=C(\C#N)c2ccccc2)nc2c(N3CCOCC3)nc(Cl)nc21`: the growth in the test with NCI-H23 lung was 17.5%; in the test with HOP-62 NSCLC, 38%; in the test with NCI-H460 lung, 18.1%; in the test on HOP-92 NSCLC it was -75.6% (active); in the test on NCI-H522 lung it was -57.5% (active); in the test on A549/ATCC NSCLC, 30.4%. Moreover, the growth in the test with 786-0 renal was -71.4% (active); in the test on DU-145 prostate, -72.4% (active); with K-562 leukemia, -13.8% (active); in the test with MALME-3M melanoma, -51.2% (active); in the test on MDA-MB-231 breast, -80.3% (active); with RXF 393 renal, -86.3% (active). Besides, the growth with SF-268 CNS is -66.2% (active); in the test with SF-295 CNS, 85.1%; in the test on SF-539 CNS, -88% (active); in the test with UACC-257 melanoma, -61.5% (active); with M14 melanoma it was -62.5% (active); in the test on HCT-15 colon it was -66.8% (active).

For `C1=CC2(C=C1)OC21CCC2(C=CC3(C2)OC3C2CCCCC2)CC1` (configuration not stated), the growth in the test on NCI-H23 lung was 116%; in the test on HOP-62 NSCLC, 112%; in the test with NCI-H460 lung, 103%; with HOP-92 NSCLC, 104%; in the test on NCI-H522 lung, 106%; in the test on A549/ATCC NSCLC, 101%. Also, the growth in the test on 786-0 renal was 100%; in the test with COLO 205 colon it was 120%; in the test on DU-145 prostate it was 112%; in the test on K-562 leukemia it was 113%; with MALME-3M melanoma, 108%; in the test with MDA-MB-231 breast, 108%. For the same molecule, the growth with RXF 393 renal was 119%; in the test on SF-268 CNS, 104%; in the test on SF-295 CNS it was 106%; with SF-539 CNS, 101%; in the test on UACC-257 melanoma it was 108%; with M14 melanoma it was 102%. Also, the growth with HCT-15 colon is 101%.

`O=C(Nc1ccc(N2CCNCC2)cc1)c1[nH]ncc1Nc1ncnc2sc3c(c12)CCC3`: the growth in the test with NCI-H23 lung is -68.6% (active); in the test on HOP-62 NSCLC it was -76.2% (active); in the test on NCI-H460 lung it was -81.8% (active); with HOP-92 NSCLC, -56.7% (active); in the test on NCI-H522 lung, -50.3% (active); in the test on A549/ATCC NSCLC it was -71.4% (active). Further, the growth is -81.4% (active) in the test with 786-0 renal; -77.2% (active) with COLO 205 colon; -92.4% (active) in the test on DU-145 prostate; -62.7% (active) in the test on K-562 leukemia; -75.9% (active) in the test on MALME-3M melanoma; -84.9% (active) in the test with MDA-MB-231 breast. Besides, the growth with RXF 393 renal was -90.8% (active); in the test with SF-268 CNS, -72.3% (active); in the test with SF-295 CNS, -77.2% (active); with SF-539 CNS, -98.8% (active); with UACC-257 melanoma it was 26%; with M14 melanoma, -91.1% (active). For the same molecule, in the test on HCT-15 colon, the growth was -85.7% (active).

In the case of `NCCOc1ncccc1/C=C1\c2ccccc2-c2ccc([N+](=O)[O-])cc21`, the growth in the test on NCI-H23 lung is -68.1% (active); with HOP-62 NSCLC, -60.1% (active); in the test with NCI-H460 lung, -46.1% (active); in the test with HOP-92 NSCLC it was -39.5% (active); with NCI-H522 lung, -20% (active); with A549/ATCC NSCLC, -58.6% (active). Besides, the growth in the test on 786-0 renal was -85.8% (active); with COLO 205 colon, -50.5% (active); in the test with DU-145 prostate it was -34.4% (active); in the test with K-562 leukemia, 2.88% (active); in the test on MALME-3M melanoma it was -80.4% (active); in the test with MDA-MB-231 breast, -42.3% (active). Further, the growth in the test with RXF 393 renal is -88.6% (active); in the test with SF-268 CNS, -12.9% (active); in the test with SF-295 CNS, -36.6% (active); with SF-539 CNS, -83% (active); in the test with UACC-257 melanoma, 5.4% (active); in the test with M14 melanoma, -63.3% (active). Moreover, in the test on HCT-15 colon, the growth is -26.4% (active).

Turning to `COc1ccc2oc(=O)cc(Cn3cc(Cn4cnc5c4c(=O)n(C)c(=O)n5C)nn3)c2c1`, the growth with NCI-H23 lung is 101%; in the test on HOP-62 NSCLC, 101%; in the test with NCI-H460 lung, 105%; in the test on HOP-92 NSCLC, 104%; with NCI-H522 lung it was 98.6%; with A549/ATCC NSCLC, 103%. Also, the growth in the test on 786-0 renal is 98%; with COLO 205 colon it was 110%; in the test on DU-145 prostate, 105%; in the test with K-562 leukemia, 103%; in the test on MALME-3M melanoma, 91.5%; with MDA-MB-231 breast it was 98%. For the same molecule, the growth was 120% with RXF 393 renal; 100% in the test with SF-268 CNS; 102% in the test on SF-295 CNS; 94% with SF-539 CNS; 98% with UACC-257 melanoma; 100% in the test with M14 melanoma. Further, the growth in the test with HCT-15 colon is 105%.

For the origin of these results see PubChem BioAssay (NCI).
